Results from publication PMC7862700, “An all-to-all approach to the identification of sequence-specific readers for epigenetic DNA modifications on cytosine”.

Experiments:
Experiment in all cases: DAPPL (digital affinity profiling via proximity ligation, sequencing); 10 mM Tris-HCl pH 7.5, 50 mM NaCl, 1 mM DTT, 4% glycerol, room temperature, 30 min; GST-TFs on glutathione beads, 16-mer random dsDNA library, 0.1% formaldehyde crosslink after washing; high values mean tight binding
Settings in all cases: protein: recombinant; tags: N-terminal GST; dsDNA, one strand shown
ERG = biological target: T1, ERG (Homo sapiens, UniProt P11308 1-479)
T1 sequence: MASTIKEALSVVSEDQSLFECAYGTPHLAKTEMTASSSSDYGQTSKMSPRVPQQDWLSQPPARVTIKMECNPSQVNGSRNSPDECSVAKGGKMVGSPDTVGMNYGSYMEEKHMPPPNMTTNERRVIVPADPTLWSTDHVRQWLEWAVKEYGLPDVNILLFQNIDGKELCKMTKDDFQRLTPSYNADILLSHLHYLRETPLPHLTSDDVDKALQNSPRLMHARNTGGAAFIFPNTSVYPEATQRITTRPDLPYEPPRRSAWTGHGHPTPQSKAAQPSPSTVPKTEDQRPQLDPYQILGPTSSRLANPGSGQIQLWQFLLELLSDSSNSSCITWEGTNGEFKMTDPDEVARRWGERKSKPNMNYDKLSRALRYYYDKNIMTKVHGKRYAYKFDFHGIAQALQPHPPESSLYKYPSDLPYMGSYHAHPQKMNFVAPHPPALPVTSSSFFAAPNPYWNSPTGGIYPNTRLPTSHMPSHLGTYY
Method in brief: (§1)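 Binding signal is each hexamer's read frequency for a factor divided by its frequency in the tag-only sample. The factors were GST-fused human transcription factors from yeast, captured on glutathione beads, DNA-barcoded and pooled with that sample. Pools were incubated with 200 nmole of a random double-stranded 16-mer DNA library in Tris/NaCl/DTT/glycerol buffer at room temperature for 30 min, then washed, crosslinked with 0.1% formaldehyde, proximity-ligated with BsaI/T4 ligase (1 h, 37 °C), PCR-amplified and sequenced on an Illumina NextSeq500.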

EHF = biological target: T2, EHF (Homo sapiens, UniProt Q9NZC4 1-300)
T2 sequence: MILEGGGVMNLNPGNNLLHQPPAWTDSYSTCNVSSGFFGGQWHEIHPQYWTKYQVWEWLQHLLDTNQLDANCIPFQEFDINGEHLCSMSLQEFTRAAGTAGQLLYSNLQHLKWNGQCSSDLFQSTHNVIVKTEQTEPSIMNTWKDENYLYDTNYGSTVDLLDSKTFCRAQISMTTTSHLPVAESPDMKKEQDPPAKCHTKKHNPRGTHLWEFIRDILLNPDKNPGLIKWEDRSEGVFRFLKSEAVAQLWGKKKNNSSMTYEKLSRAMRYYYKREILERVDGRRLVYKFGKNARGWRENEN
Method in brief: as §1

SPIB = SPIB (Homo sapiens, UniProt Q01892 1-262)
SPIB, sequence (Q01892 whole entry): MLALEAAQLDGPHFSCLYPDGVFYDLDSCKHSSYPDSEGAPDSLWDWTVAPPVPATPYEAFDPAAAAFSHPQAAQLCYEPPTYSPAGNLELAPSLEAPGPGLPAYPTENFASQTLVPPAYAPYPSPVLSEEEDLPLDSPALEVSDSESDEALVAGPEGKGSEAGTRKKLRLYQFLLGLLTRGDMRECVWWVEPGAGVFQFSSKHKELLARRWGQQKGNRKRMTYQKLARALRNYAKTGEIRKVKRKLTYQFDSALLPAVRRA
Method in brief: as §1

ETV5 = ETV5 (Homo sapiens, UniProt P41161 1-510)
ETV5, sequence (P41161 whole entry): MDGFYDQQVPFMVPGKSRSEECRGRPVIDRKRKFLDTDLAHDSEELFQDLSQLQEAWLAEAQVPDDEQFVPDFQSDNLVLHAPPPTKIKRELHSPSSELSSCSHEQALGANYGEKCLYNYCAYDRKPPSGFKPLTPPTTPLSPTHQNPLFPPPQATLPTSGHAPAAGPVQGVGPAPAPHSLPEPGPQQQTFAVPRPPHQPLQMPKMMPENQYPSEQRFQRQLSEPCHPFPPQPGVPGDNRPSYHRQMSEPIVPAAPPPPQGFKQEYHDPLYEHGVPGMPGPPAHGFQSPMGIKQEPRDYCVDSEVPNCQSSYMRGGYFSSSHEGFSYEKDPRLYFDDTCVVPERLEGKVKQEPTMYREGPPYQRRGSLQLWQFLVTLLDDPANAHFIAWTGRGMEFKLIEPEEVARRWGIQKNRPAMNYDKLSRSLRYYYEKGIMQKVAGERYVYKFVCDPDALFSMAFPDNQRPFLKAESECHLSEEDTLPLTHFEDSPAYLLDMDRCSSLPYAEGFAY
Method in brief: as §1

ETV1 = ETV1 (Homo sapiens, UniProt P50549 1-477)
ETV1, sequence (P50549 whole entry): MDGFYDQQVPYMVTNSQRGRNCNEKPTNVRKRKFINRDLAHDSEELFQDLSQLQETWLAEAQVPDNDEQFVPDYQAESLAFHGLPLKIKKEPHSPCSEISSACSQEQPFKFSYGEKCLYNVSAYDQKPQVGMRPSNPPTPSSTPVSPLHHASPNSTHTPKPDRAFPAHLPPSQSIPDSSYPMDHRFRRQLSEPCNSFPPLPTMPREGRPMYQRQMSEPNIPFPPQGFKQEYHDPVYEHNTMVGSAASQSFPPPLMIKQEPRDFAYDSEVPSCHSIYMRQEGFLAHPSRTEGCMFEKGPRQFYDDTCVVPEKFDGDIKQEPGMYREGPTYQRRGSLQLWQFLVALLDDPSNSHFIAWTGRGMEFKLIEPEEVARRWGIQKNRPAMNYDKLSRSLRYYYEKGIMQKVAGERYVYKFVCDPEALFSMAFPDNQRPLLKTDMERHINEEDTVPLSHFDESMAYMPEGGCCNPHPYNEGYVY
Method in brief: as §1

ETV3L = biological target: T3, ETV3L (Homo sapiens, UniProt Q6ZN32 1-361)
T3 sequence: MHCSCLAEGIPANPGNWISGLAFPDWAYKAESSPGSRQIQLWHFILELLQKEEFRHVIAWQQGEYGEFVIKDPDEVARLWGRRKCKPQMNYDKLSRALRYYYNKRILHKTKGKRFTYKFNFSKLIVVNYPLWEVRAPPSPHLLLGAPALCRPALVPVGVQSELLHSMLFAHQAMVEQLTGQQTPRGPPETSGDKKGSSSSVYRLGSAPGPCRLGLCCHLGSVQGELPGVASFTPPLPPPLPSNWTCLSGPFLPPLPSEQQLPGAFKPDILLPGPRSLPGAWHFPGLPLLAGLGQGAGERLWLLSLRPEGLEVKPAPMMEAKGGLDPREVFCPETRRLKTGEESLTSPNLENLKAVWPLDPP
Method in brief: as §1

ETS2 = biological target: T4, ETS2 (Homo sapiens, UniProt P15036 1-469)
T4 sequence: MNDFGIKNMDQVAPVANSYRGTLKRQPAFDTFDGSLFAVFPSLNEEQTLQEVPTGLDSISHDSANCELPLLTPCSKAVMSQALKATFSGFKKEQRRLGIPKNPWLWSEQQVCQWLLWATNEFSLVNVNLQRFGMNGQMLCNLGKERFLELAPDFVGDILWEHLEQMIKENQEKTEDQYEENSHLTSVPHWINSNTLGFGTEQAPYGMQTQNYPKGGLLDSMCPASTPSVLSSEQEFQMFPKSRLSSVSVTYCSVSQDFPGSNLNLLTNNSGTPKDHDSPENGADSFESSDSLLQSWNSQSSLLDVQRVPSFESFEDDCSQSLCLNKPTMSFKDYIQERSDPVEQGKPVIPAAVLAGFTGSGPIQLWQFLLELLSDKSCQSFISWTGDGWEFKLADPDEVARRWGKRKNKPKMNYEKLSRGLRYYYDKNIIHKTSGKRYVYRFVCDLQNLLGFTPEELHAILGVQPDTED
Method in brief: as §1

SPDEF = biological target: T5, SPDEF (Homo sapiens, UniProt O95238 1-335)
T5 sequence: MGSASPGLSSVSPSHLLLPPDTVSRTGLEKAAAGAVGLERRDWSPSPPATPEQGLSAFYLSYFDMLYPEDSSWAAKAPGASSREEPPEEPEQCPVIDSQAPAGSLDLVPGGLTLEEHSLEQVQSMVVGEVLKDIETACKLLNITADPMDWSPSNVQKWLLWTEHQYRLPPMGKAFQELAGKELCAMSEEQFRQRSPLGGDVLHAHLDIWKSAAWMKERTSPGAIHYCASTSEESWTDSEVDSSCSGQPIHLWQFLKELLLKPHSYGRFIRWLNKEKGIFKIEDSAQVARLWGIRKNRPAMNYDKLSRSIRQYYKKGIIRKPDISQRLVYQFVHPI
Method in brief: as §1

ETV7 = biological target: T6, ETV7 (Homo sapiens, UniProt Q9Y603 1-341)
T6 sequence: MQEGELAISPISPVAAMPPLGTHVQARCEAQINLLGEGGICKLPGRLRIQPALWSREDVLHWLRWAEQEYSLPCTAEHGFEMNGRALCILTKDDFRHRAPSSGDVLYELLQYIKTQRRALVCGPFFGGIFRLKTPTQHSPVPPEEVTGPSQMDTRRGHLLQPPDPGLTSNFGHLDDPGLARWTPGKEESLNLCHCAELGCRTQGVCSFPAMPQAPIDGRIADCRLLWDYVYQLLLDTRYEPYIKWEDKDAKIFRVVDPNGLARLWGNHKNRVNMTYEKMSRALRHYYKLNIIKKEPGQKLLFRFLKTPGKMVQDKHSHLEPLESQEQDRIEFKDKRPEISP
Method in brief: as §1

ETV3 = biological target: T7, ETV3 (Homo sapiens, UniProt P41162-2 1-143)
T7 sequence: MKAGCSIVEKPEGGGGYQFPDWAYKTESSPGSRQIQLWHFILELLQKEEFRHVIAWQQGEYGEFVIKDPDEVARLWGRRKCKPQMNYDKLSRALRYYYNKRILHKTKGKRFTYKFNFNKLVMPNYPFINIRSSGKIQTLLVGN
Method in brief: as §1

ETV6 = ETV6 (Homo sapiens, UniProt P41212 1-452)
ETV6, sequence (P41212 whole entry): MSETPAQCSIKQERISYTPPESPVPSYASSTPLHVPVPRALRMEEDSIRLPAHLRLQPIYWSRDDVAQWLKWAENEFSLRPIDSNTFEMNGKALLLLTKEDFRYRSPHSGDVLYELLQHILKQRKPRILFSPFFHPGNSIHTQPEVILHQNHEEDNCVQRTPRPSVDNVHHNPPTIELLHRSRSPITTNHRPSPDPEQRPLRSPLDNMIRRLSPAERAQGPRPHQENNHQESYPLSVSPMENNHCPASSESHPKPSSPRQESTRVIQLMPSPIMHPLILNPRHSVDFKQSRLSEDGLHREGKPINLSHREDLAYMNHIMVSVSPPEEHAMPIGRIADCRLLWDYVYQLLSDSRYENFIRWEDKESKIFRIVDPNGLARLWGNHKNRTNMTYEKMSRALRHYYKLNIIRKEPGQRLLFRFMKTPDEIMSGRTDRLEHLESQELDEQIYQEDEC
Method in brief: as §1

Q: AGGATG was tested. Which binding signal (ERG) did it give?
A: 1.1 fold enrichment (6-mer frequency, TF over GST control)

Q: What about the binding signal (EHF) of the same sequence?
A: 1.09 fold enrichment (6-mer frequency, TF over GST control)

Q: And the binding signal (SPIB)?
A: 1.1 fold enrichment (6-mer frequency, TF over GST control)

Q: What about the binding signal (ETV5) of the same sequence?
A: 1.09 fold enrichment (6-mer frequency, TF over GST control)

Q: And the binding signal (ETV1)?
A: 1.05 fold enrichment (6-mer frequency, TF over GST control)

Q: What about the binding signal (ETV3L) of the same sequence?
A: 1.06 fold enrichment (6-mer frequency, TF over GST control)

Q: What about the binding signal (ETS2) of the same sequence?
A: 1.07 fold enrichment (6-mer frequency, TF over GST control)

Q: What about the binding signal (SPDEF) of the same sequence?
A: 1.51 fold enrichment (6-mer frequency, TF over GST control)

Q: And the binding signal (ETV7)?
A: 1.04 fold enrichment (6-mer frequency, TF over GST control)

Q: And the binding signal (ETV3)?
A: 1.13 fold enrichment (6-mer frequency, TF over GST control)

Q: What about the binding signal (ETV6) of the same sequence?
A: 1.08 fold enrichment (6-mer frequency, TF over GST control)
